From the supplement of paper PMC10849652
Targets with a hit are over-represented here; the source holds about 7,900 in all. About 0.6% of all pairs of compound and target were hits. Values without a mark were called inactive.

Legend:
Assay in all cases: log2 fold change, soluble protein after heating vs DMSO (PISA); higher = thermal stabilisation; K562 cells, 10 uM, 30 min; active = over 0.2 and 3.5 SD of the protein, either way, in both replicates (recomputed)
[1] = compound: CC[C@@H]1C(=O)N(C)c2cnc(Nc3ccc(C(=O)NC4CCN(C)CC4)cc3OC)nc2N1C1CCCC1
In short: (§1)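 K562 cells at 2×10^6 cells/mL were treated for 30 min with 10 μM compound, and aliquots were heated for 3 min over 48°C-58°C before pooling. Extraction used PBS with 0.5% NP-40 at 4°C, and soluble protein was the supernatant after 21,000xg for 90 min, measured by TMTpro 16plex LC-MS/MS with channel sums equalised. Thermal stability values, relative to control samples and from duplicates, are log2 fold changes.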

volasertib = compound: CC[C@@H]1C(=O)N(C)c2cnc(Nc3ccc(C(=O)N[C@H]4CC[C@H](N5CCN(CC6CC6)CC5)CC4)cc3OC)nc2N1C(C)C [volasertib]
In short: as §1

[2] = compound: CC[C@H](C)N1C=C(C2=C(C=C(C=C21)C3=CN=C(C=C3)N4CCNCC4)C(=O)NCC5=C(C=C(NC5=O)C)C)C
In short: as §1

epoxomicin = compound: CC[C@H](C)[C@@H](C(=O)N[C@@H]([C@@H](C)O)C(=O)N[C@@H](CC(C)C)C(=O)[C@]1(CO1)C)NC(=O)[C@H]([C@@H](C)CC)N(C)C(=O)C [epoxomicin]
In short: as §1

[3] = compound: CCn1c(C(=O)N(C2CC2)C2CC2)cc2c3c(ncn3C)c(Nc3cc(C)n(C)n3)nc21
In short: as §1

[4] = compound: CCn1cc(-c2ccnc3[nH]c(-c4cccc(CN(C)C)c4)cc23)c(-c2ccc(NC(=O)N(C)C)cc2)n1
In short: as §1

[5] = compound: CN(C)CC(=O)Nc1ccc2[nH]c(=O)c3ccccc3c2c1
In short: as §1

rosiglitazone = compound: CN(CCOC1=CC=C(C=C1)C[C@H]2C(=O)NC(=O)S2)C3=CC=CC=N3 (racemic) [rosiglitazone]
In short: as §1

[6] = compound: CN1C2=C(C3=C1C(=O)N(N=C3)CC4=CC(=CC=C4)N)SC(=C2)S(=O)C
In short: as §1

[7] = compound: CN1CCC(CNc2ccc3ncc(-c4cccc(OC(F)(F)F)c4)n3n2)CC1
In short: as §1

Sequence of UniProt Q9Y5Z9 (Q9Y5Z9 whole entry, looked up): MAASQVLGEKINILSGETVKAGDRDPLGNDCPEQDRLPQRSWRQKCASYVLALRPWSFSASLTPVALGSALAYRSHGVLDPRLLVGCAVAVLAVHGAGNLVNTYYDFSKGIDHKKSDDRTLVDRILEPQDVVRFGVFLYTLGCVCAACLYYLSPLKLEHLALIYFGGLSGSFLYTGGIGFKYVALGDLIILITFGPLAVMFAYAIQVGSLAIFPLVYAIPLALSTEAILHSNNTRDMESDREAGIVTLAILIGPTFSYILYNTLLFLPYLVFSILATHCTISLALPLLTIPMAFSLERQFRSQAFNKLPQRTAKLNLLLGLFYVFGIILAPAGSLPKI
Sequence of UniProt Q9Y6I4 (Q9Y6I4 whole entry, looked up): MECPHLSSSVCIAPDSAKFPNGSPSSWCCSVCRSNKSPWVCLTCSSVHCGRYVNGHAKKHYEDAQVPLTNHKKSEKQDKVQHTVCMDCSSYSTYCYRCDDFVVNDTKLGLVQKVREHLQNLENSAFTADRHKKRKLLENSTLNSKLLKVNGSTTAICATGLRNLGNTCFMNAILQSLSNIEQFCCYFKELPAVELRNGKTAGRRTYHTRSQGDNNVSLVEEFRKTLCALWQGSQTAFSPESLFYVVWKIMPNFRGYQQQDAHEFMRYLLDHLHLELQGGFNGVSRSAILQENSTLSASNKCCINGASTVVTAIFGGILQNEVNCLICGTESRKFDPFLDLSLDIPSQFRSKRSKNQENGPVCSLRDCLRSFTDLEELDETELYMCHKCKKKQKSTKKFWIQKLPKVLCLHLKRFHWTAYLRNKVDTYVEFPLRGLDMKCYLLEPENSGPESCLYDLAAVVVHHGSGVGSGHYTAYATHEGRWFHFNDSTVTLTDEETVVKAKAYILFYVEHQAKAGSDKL
Sequence of UniProt Q9H269 (Q9H269 whole entry, looked up): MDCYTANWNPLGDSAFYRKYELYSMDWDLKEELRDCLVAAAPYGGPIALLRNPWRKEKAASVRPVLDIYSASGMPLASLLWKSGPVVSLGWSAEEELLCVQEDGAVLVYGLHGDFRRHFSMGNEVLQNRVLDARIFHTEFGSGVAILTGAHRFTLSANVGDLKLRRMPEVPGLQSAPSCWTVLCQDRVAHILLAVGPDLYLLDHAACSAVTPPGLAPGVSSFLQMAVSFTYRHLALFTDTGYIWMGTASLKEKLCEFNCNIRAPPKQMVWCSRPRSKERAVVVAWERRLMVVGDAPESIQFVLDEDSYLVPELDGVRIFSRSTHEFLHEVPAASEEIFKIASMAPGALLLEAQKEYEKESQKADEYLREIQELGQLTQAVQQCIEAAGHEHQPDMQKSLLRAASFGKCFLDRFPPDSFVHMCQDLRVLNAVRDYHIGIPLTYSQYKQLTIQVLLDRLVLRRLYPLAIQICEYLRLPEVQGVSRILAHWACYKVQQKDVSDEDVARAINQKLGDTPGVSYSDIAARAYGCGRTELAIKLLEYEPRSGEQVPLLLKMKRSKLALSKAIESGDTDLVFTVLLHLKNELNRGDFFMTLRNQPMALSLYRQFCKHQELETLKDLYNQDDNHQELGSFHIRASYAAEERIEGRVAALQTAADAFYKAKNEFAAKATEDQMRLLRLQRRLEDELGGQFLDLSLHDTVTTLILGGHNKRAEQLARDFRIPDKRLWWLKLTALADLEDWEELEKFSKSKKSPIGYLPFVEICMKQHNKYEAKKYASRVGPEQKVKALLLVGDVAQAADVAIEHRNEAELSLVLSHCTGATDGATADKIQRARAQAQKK
Sequence of UniProt Q12768 (Q12768 whole entry, looked up): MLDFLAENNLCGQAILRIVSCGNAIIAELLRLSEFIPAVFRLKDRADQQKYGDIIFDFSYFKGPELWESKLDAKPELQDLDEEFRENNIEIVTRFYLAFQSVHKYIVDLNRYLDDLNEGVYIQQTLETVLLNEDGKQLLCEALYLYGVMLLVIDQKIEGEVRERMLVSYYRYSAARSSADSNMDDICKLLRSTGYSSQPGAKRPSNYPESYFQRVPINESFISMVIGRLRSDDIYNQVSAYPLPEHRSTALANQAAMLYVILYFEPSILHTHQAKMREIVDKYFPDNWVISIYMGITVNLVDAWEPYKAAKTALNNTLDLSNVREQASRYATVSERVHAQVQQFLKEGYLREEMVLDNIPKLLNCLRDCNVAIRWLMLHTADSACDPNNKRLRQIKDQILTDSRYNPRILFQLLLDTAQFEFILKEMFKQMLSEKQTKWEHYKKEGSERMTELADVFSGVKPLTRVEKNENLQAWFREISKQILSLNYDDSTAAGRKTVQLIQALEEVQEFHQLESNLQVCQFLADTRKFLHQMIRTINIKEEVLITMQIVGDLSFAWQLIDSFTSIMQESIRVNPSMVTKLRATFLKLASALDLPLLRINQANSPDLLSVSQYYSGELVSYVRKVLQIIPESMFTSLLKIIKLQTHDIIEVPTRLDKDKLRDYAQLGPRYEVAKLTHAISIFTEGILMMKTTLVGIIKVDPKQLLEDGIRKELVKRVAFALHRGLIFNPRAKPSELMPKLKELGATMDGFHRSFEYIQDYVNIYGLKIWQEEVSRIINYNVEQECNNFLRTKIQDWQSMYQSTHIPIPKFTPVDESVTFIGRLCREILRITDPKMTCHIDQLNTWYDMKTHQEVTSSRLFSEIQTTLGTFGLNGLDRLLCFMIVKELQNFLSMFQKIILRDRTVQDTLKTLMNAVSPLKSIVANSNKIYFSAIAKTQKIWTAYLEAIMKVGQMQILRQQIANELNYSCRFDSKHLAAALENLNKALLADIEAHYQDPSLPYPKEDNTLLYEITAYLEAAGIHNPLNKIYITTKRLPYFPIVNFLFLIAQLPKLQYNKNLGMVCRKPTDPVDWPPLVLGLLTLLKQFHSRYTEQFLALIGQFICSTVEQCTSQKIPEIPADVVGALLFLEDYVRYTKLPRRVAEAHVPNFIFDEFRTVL
Sequence of UniProt O14773 (O14773 whole entry, looked up): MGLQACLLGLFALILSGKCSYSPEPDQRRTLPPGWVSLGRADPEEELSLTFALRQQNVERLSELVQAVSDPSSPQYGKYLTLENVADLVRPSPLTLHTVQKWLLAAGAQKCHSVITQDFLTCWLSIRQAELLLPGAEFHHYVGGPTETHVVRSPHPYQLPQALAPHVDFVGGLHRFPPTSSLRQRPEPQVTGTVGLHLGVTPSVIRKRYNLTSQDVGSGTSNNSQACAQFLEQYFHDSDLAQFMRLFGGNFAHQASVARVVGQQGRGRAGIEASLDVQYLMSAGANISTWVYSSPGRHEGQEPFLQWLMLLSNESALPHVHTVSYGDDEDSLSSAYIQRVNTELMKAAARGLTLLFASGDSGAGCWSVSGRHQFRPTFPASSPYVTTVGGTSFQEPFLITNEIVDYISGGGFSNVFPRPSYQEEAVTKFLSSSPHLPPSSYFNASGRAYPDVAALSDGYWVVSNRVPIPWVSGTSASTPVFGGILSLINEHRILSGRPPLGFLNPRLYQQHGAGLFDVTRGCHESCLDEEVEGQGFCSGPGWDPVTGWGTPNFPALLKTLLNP
Sequence of UniProt O95155 (O95155 whole entry, looked up): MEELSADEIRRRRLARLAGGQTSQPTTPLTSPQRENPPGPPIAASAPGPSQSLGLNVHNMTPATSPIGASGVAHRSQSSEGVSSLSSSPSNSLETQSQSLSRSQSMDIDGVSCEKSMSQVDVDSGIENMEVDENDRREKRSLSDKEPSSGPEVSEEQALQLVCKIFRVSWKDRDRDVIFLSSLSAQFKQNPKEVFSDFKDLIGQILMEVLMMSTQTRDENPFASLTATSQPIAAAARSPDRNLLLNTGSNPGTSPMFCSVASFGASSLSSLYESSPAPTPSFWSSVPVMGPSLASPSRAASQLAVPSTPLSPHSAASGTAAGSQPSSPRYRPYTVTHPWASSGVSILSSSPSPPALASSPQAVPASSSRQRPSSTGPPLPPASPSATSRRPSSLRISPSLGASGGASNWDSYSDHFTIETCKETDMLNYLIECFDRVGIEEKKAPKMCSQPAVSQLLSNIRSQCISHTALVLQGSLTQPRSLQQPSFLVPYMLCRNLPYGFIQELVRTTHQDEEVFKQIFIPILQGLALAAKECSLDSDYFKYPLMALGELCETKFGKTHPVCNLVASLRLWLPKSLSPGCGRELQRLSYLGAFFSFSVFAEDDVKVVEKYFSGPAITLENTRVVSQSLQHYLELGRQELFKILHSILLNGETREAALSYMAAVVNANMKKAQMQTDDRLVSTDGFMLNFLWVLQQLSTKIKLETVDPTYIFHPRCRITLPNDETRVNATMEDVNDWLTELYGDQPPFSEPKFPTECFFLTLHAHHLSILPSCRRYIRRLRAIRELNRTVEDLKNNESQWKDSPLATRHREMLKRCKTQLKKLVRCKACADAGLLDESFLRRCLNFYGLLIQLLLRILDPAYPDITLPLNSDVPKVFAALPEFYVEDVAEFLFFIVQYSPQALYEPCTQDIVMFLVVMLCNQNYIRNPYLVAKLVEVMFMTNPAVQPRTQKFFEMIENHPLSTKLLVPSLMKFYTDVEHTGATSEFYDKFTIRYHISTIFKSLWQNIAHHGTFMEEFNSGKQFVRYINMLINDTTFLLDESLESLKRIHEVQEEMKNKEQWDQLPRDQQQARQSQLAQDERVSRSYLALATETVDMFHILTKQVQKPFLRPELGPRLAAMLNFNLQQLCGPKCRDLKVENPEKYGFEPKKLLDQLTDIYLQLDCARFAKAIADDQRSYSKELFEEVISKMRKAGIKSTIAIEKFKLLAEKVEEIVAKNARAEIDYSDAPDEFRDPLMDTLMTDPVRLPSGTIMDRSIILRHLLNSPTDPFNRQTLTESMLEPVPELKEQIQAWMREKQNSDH
Sequence of UniProt Q8TBZ6 (Q8TBZ6 whole entry, looked up): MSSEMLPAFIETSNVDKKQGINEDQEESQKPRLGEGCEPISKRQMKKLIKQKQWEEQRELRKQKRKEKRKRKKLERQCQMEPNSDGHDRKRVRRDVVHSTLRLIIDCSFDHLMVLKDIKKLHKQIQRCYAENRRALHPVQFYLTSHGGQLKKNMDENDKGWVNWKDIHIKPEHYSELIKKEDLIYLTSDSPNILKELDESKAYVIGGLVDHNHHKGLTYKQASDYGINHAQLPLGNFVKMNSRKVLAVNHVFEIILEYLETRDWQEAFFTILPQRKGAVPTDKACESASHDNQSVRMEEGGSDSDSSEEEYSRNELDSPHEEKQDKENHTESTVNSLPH

Target	log2 fold change [1]	log2 fold change (volasertib)	log2 fold change [2]	log2 fold change (epoxomicin)	log2 fold change [3]	log2 fold change [4]	log2 fold change [5]	log2 fold change (rosiglitazone)	log2 fold change [6]	log2 fold change [7]
UBC (UniProt P0CG48)	0.065	0.087	0.015	0.401 (active)	0.026	0.024	0.003	0.003	-0.023	0.158
WDR41 (UniProt Q9HAD4)	-0.169	-0.282 (active)	-0.056	0.061	-0.026	-0.043	0.012	0.007	-0.076	-0.115
UBE4B isoform 4 (UniProt O95155)	-0.046	-0.229 (active)	0.024	0.023	0	-0.005	0.01	0.05	-0.003	-0.079
XRCC5 (UniProt P13010)	-0.172	-0.482	0.207	0.069	-0.103	0.009	0.169	0.114	0.124	-0.087
UFM1 isoform 2 (UniProt P61960)	0.116	0.012	0.069	0.029	0.034	-0.001	0.114	-0.03	0.004	-0.005
USP3 (UniProt Q9Y6I4)	-0.173	-0.325	0.04	-0.083	-0.051	-0.037	0.063	0.094	-0.077	-0.379 (active)
TRMT10A (UniProt Q8TBZ6)	0.016	-0.013	0.033	0.003	-0.026	-0.037	0.047	0.034	-0.135	-0.075
TOE1 (UniProt Q96GM8)	0.067	0.154	-0.023	-0.148	-0.067	0.035	-0.043	-0.03	0.107	0.35 (active)
TSG101 (UniProt Q99816)	-0.137	-0.268 (active)	0.036	0.065	-0.011	-0.021	0.002	0.023	-0.018	-0.124
TPP1 (UniProt O14773)	-0.647 (active)	-1.09 (active)	-0.002	0.019	0.033	-0.117	0.007	0.007	-0.001	-0.569 (active)
TRAPPC3 (UniProt O43617)	-0.019	-0.118	-0.02	-0.029	0.047	0.04	-0.016	-0.022	-0.051	-0.059
WARS2 (UniProt Q9UGM6)	-0.07	-0.323 (active)	0.099	0.016	0.043	-0.03	0.043	0.074	-0.055	-0.099
WASH2P (UniProt Q6VEQ5)	-0.071	-0.163	0.024	0	0.002	0.037	0.021	0.033	0.012	-0.067
TMEM106B (UniProt Q9NUM4)	0.025	-0.032	-0.05	-0.11	-0.026	-0.007	-0.05	0.022	0.012	-0.13
WDR43 (UniProt Q15061)	0.029	-0.029	-0.04	-0.026	0	0.036	0.004	-0.025	-0.04	0.192
TP53BP1 isoform 2 (UniProt Q12888)	-0.024	-0.072	0.021	0	-0.01	0	0.008	-0.018	0.052	0.025
UBAP2L isoform 5 (UniProt Q14157)	0.005	-0.023	-0.02	-0.018	0.019	0.004	-0.035	-0.007	-0.039	0.009
TXNIP (UniProt Q9H3M7)	0.112	0.021	0.053	0.054	0.212	-0.066	-0.026	0.036	-0.07	-0.793 (active)
XPO1 (UniProt O14980)	-0.175	-0.546 (active)	0.085	0.023	-0.049	-0.13	0.058	0.077	-0.033	-0.343 (active)
WASHC2A (UniProt Q641Q2)	-0.058	-0.15	0.026	0.022	0.018	0.052	-0.046	-0.004	0.037	-0.18
VPS16 (UniProt Q9H269)	-0.244	-0.671 (active)	0.042	0.045	0.003	-0.072	0.083	0.113	0.026	-0.316
WDR11 (UniProt Q9BZH6)	0.079	0.031	-0.183	0	0.062	0.089	-0.061	0.08	0.009	-0.131
VTI1A (UniProt Q96AJ9)	0.051	-0.002	-0.026	0.006	0.039	0.068	0.028	-0.017	0.01	-0.219 (active)
WASHC5 (UniProt Q12768)	-0.109	-0.268	0.09	0.049	-0.061	0.035	0.045	0.008	-0.006	-0.114
TRIP10 isoform 2 (UniProt Q15642)	-0.033	-0.276	-0.018	-0.285	-0.073	-0.101	-0.18	-0.012	0.045	-0.075
UBIAD1 (UniProt Q9Y5Z9)	-0.008	-0.065	-0.014		-0.009	0.027	-0.011	0.044	-0.094	-0.041
TRABD (UniProt Q9H4I3)	0.245	0.215	0	-0.004	0.128	-0.108	0.029	0.001		0.228
UNC119B (UniProt A6NIH7)	-0.168	0.066	-0.224		-0.134	-0.104	-0.023	0.001	0.004	0.047
UBE2D1 (UniProt P51668)	-0.123	-0.333 (active)	-0.024		0.037	-0.045	0.017	0.099	-0.109	-0.095
TOM1L1 (UniProt O75674)	0.072	-0.052	0.027	0.013	-0.023	-0.004	0.043	0.062	-0.053	0.385 (active)
